This passage reports proliferation results from PubChem BioAssay AID2380 (Sanford-Burnham Center for Chemical Genomics, 2010).

The campaign covered roughly 330,000 compounds. About 960 (0.29%) were called active.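 Rule for the calls: active = compounds whose signal lies at least 3.5 SD above the mean of all wells on their plate; inactive = the rest.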 The entries come from a sample that favours actives as a whole.

This assay is described as follows: inducers of MIN6 beta-cell proliferation, primary screen, ATP luminescence, uHTS (AID 2380).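 Note: 0% = DMSO-treated cells in low-serum medium and 100% = 10% serum control.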 To be noted: MIN6 cells proliferation, ATPlite luminescence, 48 h; at 10 µM; hits give high values; 100% = growth in 10% serum; cells starved in 0.2% serum. In general terms: In ATP-based viability assays light output follows the ATP content of the culture.
With `CNc1[nH]ncc1[N+](=O)[O-]`, the proliferation is 3.19% (inactive). To `O=C(NC(=S)Nc1cccc2c(O)cccc12)c1cccc(Br)c1` belongs -7.11% (inactive); to `CC(=O)NC(C)(C)C1CC=C(C)/C(=N\O)C1` (centres undefined), -0.3% (inactive).

For the compound `CC1(C)C2CC=C(/C=N/NC(=O)c3ccc(Cl)cc3)C1C2` (centres undefined), the proliferation was -2.07% (inactive).

As to `O=C(O)CC(SCC(=O)Nc1ccc(Br)cc1)C(=O)O` (centres undefined), the proliferation was -0.34% (inactive). To `CCOC(=O)C1=C(CC)OC(N)=C(C#N)C1c1ccc(F)cc1F` (centres undefined) belongs 9.9% (active). For the compound `CCOc1ccc(-n2c(SCC(=O)Nc3cc(C(=O)O)ccc3Cl)nc3ccccc3c2=O)cc1`, the proliferation was -1.58% (inactive). `CC(C)OCCCNC(=S)N1CCC(C(=O)c2ccc3c(c2)OCCO3)CC1`: the proliferation is -1.17% (inactive).

For the compound `CC(C)(C)N(Cc1ccccc1)C(=O)c1ccncc1`, the proliferation was -4.48% (inactive). Next, `O=C(NCc1ccc2c(c1)OCO2)c1cc2c(s1)CS(=O)(=O)C2`: -0.86% (inactive); `O=C(Nc1ccccc1N1CCCC1)c1ccc2ccccc2c1`: -2.88% (inactive); `COc1ccccc1OCc1ccc(C(=O)NC(C)c2ccccc2)o1` (centres undefined): 0.18% (inactive). To `COC(=O)Cn1nc(-c2ccccc2)c2cc(Cl)ccc21` belongs -1.48% (inactive); to `CC1(C)SC2c3ccccc3C(=O)N2[C@@H]1C(=O)NCc1ccco1` (some centres undefined), 0.14% (inactive); to `Cc1cc(NC(=O)CSCC(=O)NC(C)c2ccccc2)no1` (centres undefined), -3.94% (inactive). To `COc1cc(N=Cc2c(O)c3ccccc3oc2=O)c(OC)cc1Cl` belongs 0.34% (inactive); to `C[C@@H](Nc1nc(-c2ccccc2)nc2c1oc1ccccc12)C(=O)O`, -1.21% (inactive); to `CC1=NN(C(=O)CCCc2ccccc2)C(O)(C(F)(F)F)C1` (centres undefined), -1.71% (inactive). Take `CC(C)CNC(=O)C1CCCN(S(=O)(=O)c2ccc(-n3cnnn3)cc2)C1` (centres undefined): the proliferation was 1.81% (inactive). Regarding `COc1ccc(NS(=O)(=O)c2ccc(N3CCOCC3)c(NC(=O)c3ccccc3Br)c2)cc1`, the proliferation is 5.36% (inactive). Next, `CN(CCc1cnn(C)c1)Cc1cn(C)nc1-c1ccccc1F`: -0.61% (inactive); `CC(=O)OC(C(=O)NC1CCCCC1)c1ccccc1` (centres undefined): 5.32% (active); `CC1CCN(C(=O)CCc2nnc3ccc(NCc4ccco4)nn23)CC1`: -1.78% (inactive). Turning to `O=C(/C=C/Nc1ccccc1)c1cnc(-c2ccccc2)s1`, the proliferation was -1.21% (inactive).

Turning to `CN=C1SC(C(=O)O)CC(=O)N1C` (centres undefined), the proliferation was -0.72% (inactive). To `OC1CN=C2Sc3ccccc3N2C1` (centres undefined) belongs 5.2% (active). Next, `CCOC(=O)C1(Cc2ccccc2C)CCCN(C(=O)CCc2c(C)noc2C)C1` (centres undefined): 0.64% (inactive); `CC(=O)Nc1ccc(NC(=O)C(C)OC(=O)c2ccccc2C(=O)c2ccc(Cl)c([N+](=O)[O-])c2)cc1` (centres undefined): -5.3% (inactive). To `CCOC(=O)N1CCN(C(=O)c2ccc3c(=O)n(CCc4ccc(OC)c(OC)c4)c(=O)[nH]c3c2)CC1` belongs 2.68% (inactive); to `O=S(=O)(NCc1ccccn1)c1ccc(F)cc1`, 0.39% (inactive).

As to `CCOc1ccc(C(=O)Nc2ccc(CN3CCOCC3)cc2)cc1Cl`, the proliferation was -1.37% (inactive). Next, `O=C1c2ccccc2S(=O)(=O)c2cc(N3CCN(c4ccccn4)CC3)ccc21`: 12.1% (active). To `COc1ccc(C)cc1Nc1nc(C)nc2c1oc1ccccc12` belongs -4.77% (inactive); to `CC(=O)CC(CC(=O)NC1CCCCC1)c1ccccc1` (centres undefined), 0.52% (inactive); to `Cc1cccn2c(=O)c3cc(C(=O)NCCN4CCOCC4)c(=N)n(Cc4cccnc4)c3nc12`, -6.51% (inactive).

As to `CC(=O)CC[C@@H](C)O[C@@H]1OC(C)[C@H](O)CC1O` (some centres undefined), the proliferation is -5.25% (inactive). Regarding `COc1ccc(N2CCN(C(CNS(=O)(=O)c3ccc(C)cc3)c3ccccc3)CC2)cc1` (centres undefined), the proliferation was -4.55% (inactive).

Consider `COc1cc(/C=C/CO)cc(OC)c1O[C@@H]1O[C@H](CO)[C@@H](O)[C@H](O)[C@H]1O`, for which the proliferation is -0.51% (inactive). To `CCOC(=O)c1sc(NC(=O)CCN2CCOCC2)c(C(=O)OCC)c1C` belongs -6.14% (inactive); to `CC1CCN(C(=O)/C(=C\c2ccccc2)NC(=O)c2ccccc2)CC1`, 2.17% (inactive); to `O=C(CN1CCN(c2ccc(F)cc2)CC1)Nc1cccc(C(F)(F)F)c1`, -3.27% (inactive). Next, `COc1ccccc1N=Cc1c(O)c2ccccc2oc1=O`: 6.71% (active); `Cc1ccc(S(=O)(=O)NCCC(=O)OCC(=O)N(C)c2ccccc2)cc1`: 1.89% (inactive); `CC(C)(C)C(=O)c1cnc(Nc2ccccc2)s1`: -3.47% (inactive).

In the case of `COc1ccc(OC)c(NC(=O)CC(Cc2ccccc2OC)C(=O)O)c1` (centres undefined), the proliferation is -2.33% (inactive).

`C[n+]1cc(-c2ccccc2)oc1-c1ccccc1`: the proliferation was -1.56% (inactive). Consider `Fc1ccc(CNCc2ccc(Br)cc2)cc1`, for which the proliferation is 5.1% (active). To `O=C1CCN(Cc2ccccc2)CCN1[C@H](CSc1ccccc1)c1ccccc1` belongs 2.8% (inactive). Next, `COc1cccc(N=c2oc3c(C)ncc(CO)c3cc2C(N)=O)c1`: -0.09% (inactive). Next, `CCCOC1CCCN(Cc2cn(C)nc2-c2ccccc2F)C1` (centres undefined): 1.33% (inactive); `COCCN(C(=O)CCC(=O)Nc1nccs1)C(C(=O)NC(C)(C)C)c1ccc(Cl)cc1` (centres undefined): 5.62% (inactive).

For `Cc1ccc(NC(=O)COC(=O)CNC(=O)c2ccc(Cl)cc2Cl)cc1S(=O)(=O)N1CCOCC1`, the proliferation was -0.42% (inactive). Next, `CCCC(NCC(=O)Nc1ccccc1C(=O)NC1CC1)c1ccccc1` (centres undefined): -0.98% (inactive); `N#Cc1cccc(CN2CCC(=O)N([C@H](CO)c3ccccc3)CC2)c1`: 14.7% (active); `O=c1[nH][nH]c(C(F)(F)F)c1C=NCc1ccccc1Cl`: -0.46% (inactive). To `CC(NC(=O)c1ccco1)c1ccc2c(c1)OCO2` (centres undefined) belongs -0.03% (inactive).

With `CC(NC(=O)C1CCCN(S(=O)(=O)c2ccc(-n3cnnn3)cc2)C1)c1ccc(F)cc1` (centres undefined), the proliferation was -0.52% (inactive). On to `Cc1cccc(NS(=O)(=O)c2cccc(C(=O)NNC(=O)c3ccccc3O)c2)c1`, for which the proliferation was 1.68% (inactive). Next, `O=C(CC1CCCCC1)NCc1ccc(F)cc1`: -3.62% (inactive); `CC(C)Cc1nc(Nc2ccc(S(=O)(=O)N3CCCC3)cc2)c2nnn(Cc3ccccc3)c2n1`: -0.74% (inactive); `CCC(C(=O)NC1CCCC1)N(C(=O)Cn1nnc(-c2ccc(C)o2)n1)c1ccc(OC)c(OC)c1` (centres undefined): 5.41% (inactive).

As to `O=S(=O)(NCCOc1cccc2cccnc12)c1ccc(F)cc1`, the proliferation is 5.56% (active).

As to `O=C1NC(c2ccc(-c3ccccc3[N+](=O)[O-])o2)C(C(=O)c2ccc(Cl)cc2)C(O)(C(F)(F)F)N1` (centres undefined), the proliferation was -2.76% (inactive). Take `Cc1ccc2c(c1)N(S(=O)(=O)c1cc(-c3cc(C)no3)ccc1C)CCO2`: the proliferation is -6.66% (inactive). To `COC(=O)c1ccc(CN2CCN(CCCc3ccccc3)C(CCO)C2)cc1` (centres undefined) belongs -3.99% (inactive); to `Cc1cc(Cl)ccc1NNC(=O)c1snnc1C`, -4.18% (inactive); to `Cc1ccc(S(=O)(=O)N2CCCCC2)cc1C(=O)N1CCN(CCO)CC1`, 12.6% (active).

For `Cc1ccccc1CNC(=O)CCC(=O)N1Cc2ccccc2Oc2ncccc21`, the proliferation was 12.5% (active). Consider `Nc1[nH]c(=S)nc2nc(-c3ccccc3)c(-c3ccccc3)nc12`, for which the proliferation was -5.91% (inactive). To `Cc1cc(C(=O)NNC(=S)Nc2ccccc2C)cs1` belongs 0% (inactive); to `O=S(=O)(Cc1nnnn1-c1ccccc1)c1ccccc1`, -0.06% (inactive). To `CC(C)Cc1oc(C(=O)O)cc1CN` belongs -3.33% (inactive). Next, `CC/C(=N/Nc1ccccc1)c1cnnc(SC)n1`: 8.26% (active); `Cc1cc(C)c(S(=O)(=O)NCC2CCC(C(=O)NCc3ccc4c(c3)OCO4)CC2)c(C)c1` (centres undefined): -1.16% (inactive); `COc1ccc(NC(=O)CNc2cc(S(=O)(=O)N3CCOCC3)ccc2N2CCOCC2)c(OC)c1`: -0.63% (inactive).

In the case of `O=C(c1ccc2c(c1)C(=O)N(c1ccc(Cl)cc1)C2=O)N1CCN(c2ccccn2)CC1`, the proliferation was 2.75% (inactive).

Regarding `COc1ccc(/C=C2\CCCC3C2=NN(C(=O)c2scnc2C)C3c2ccc(OC)cc2)cc1` (centres undefined), the proliferation was -5.85% (inactive). To `CC(C)(C)N(CC#CCC(O)(c1ccccc1)C1CCCC1)CCO` (centres undefined) belongs 2.2% (inactive). Next, `Cc1ccc(S(=O)(=O)N2CCN(C(=O)c3ccccc3-c3nc4ccccc4s3)CC2)c(C)c1`: -1.73% (inactive); `COc1ccc(N(CC(=O)N2CCOCC2)S(=O)(=O)c2ccccc2)cc1Cl`: -0.37% (inactive). Next, `Cn1nc(-c2ccccc2)c2cc([N+](=O)[O-])ccc21`: 8.71% (active); `Cc1c(C(=O)NCCN(C)C)oc2ccc(S(=O)(=O)N3CCCC3)cc12`: 0% (inactive).

In the case of `CC(=O)c1ccc(S(=O)(=O)NCc2nnnn2-c2ccccc2)cc1`, the proliferation was 11.8% (active). To `CC1Cn2c(nnc2-c2cccs2)S1` (centres undefined) belongs -1.85% (inactive); to `CCOC(=O)c1c(NC(=O)CCl)sc(C(=O)N(CC)CC)c1C`, -3.42% (inactive). As to `COc1ccc(C(=O)CCC(=O)Nc2ccc(Cl)cc2)cc1`, the proliferation is -2.97% (inactive).

As to `CCOc1ccccc1NC(=O)Nc1cc(OC)ccc1OC`, the proliferation was 7.28% (active). As to `COc1ccc(CN(C(=O)CSc2nnc(-c3ccc(OC)c(OC)c3)o2)c2ccc(F)cc2)cc1`, the proliferation was -1.49% (inactive). To `CN(CC(=O)Nc1c(Cl)cccc1Cl)C(=O)CC1OC(=O)c2ccccc21` (centres undefined) belongs -1.95% (inactive).

`COc1ccccc1OCc1ccc(C(=O)N2CCN(C)CC2)o1`: the proliferation is 7.74% (active).

On to `CCOC(=O)c1c(N=CN(C)C)c(C#N)c2n1CCCC2`, for which the proliferation was 5.05% (inactive). Next, `Cc1noc(COc2ccccc2OCc2onc(C)c2Cl)c1Cl`: -3.09% (inactive); `CCOC(=O)C(C)n1nc(-c2ccccc2)c2ccccc2c1=O` (centres undefined): 4.32% (inactive).

For the compound `Cc1ccc(O)c(NC(=O)c2cc(-c3ccco3)on2)c1`, the proliferation is -1.09% (inactive).
